From PubChem
12-LOX inh = blocks human arachidonate 12S-lipoxygenase; 580,000 compounds, 1.1% hits; Potency, µM (titrated, usually from 108 µM), inactives show top-dose activity change, negative = inhibition, usual class: inhibitors; P18054; AID 1671190; purified 12hLO, xylenol orange hydroperoxide absorbance; also: potency is read from the fitted curve at half-maximal effect; % is scaled to controls: 0 for no effect and ±100 for the full control effect
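Hydroperoxide product was detected by ferrous iron/xylenol orange as the 573 to 405 nm absorbance ratio. Arachidonic acid at 40 uM (final) was turned over for 30 min at room temperature by 150 nM human 12hLO, pH 7.0 Hepes buffer, after 15 min compound preincubation.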
A549 viability = counter-screen for Nrf2 inhibitors: cytotoxicity in A549 cells. A549 ARE-Fluc cells, CellTiter-Fluor viability, 18-24 h. Potency, µM (doses to about 46 µM), inactives show at the top dose activity change, negative = cytotoxicity, actives largely listed as inhibitors. 390,000 compounds, 0.16% hits. AID 504648; also: potency is read from the fitted curve at half-maximal effect; % is scaled to controls: 0 for no effect and ±100 for the full control effect
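A549 ARE_Fluc cells in 5% FBS OPTI-MEM were exposed to compounds in concentration-response for 18-24 h at 37 deg C. Viability was read by CellTiter-Fluor fluorescence (Ex 405/Em 525) after 30 min, before the luciferase read.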
LDHA block = LDHA (human) enzyme inhibition; AID 1347041; 480,000 compounds, 0.15% hits; P00338; activity change, % (values are at about 110 or 230 µM); purified LDHA, NADH/diaphorase-resazurin fluorescence; hits give low values; in the data active = activity change below about -30%; inconclusive = mostly about -25% to -30%;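 also: plate controls were DMSO wells for no effect and wells without enzyme for full effect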
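Enzyme activity of human lactate dehydrogenase 5 (2 nM; 0.06 mM NADH, 0.2 mM pyruvate, 5 min, RT) is measured via a resazurin/diaphorase fluorescence readout of residual NADH.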
Nrf2 activator = activators of Nrf2 (ARE) signaling; AREc32 ARE-luciferase reporter (MCF7-derived line), luminescence, 24 h; Potency, µM (doses to about 46.1 µM), without a hit: top-dose activation, most hits filed as activators; 410,000 compounds, 0.31% hits; also: potency is read from the fitted curve at half-maximal effect; % of control where 0% means no effect; nearly all actives have a fitted effect of over 65% in size
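For detection, Steady-Glo was added and plates sat 30 min at RT; before that, AREc32_Fluc cells grown overnight in OPTI-MEM/5% FBS had been treated with 23 nL compound for 24 hr at 37 deg C.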
Nrf2 block = blocks Nrf2 signaling. A549 ARE-Fluc reporter, luciferase luminescence, 18-24 h. Potency, µM (highest dose often 46 µM), for the others: at the highest dose activity change, negative = inhibition, hits mostly inhibitors. 360,000 compounds, 2.1% hits; also: potency is read from the fitted curve at half-maximal effect; % is scaled to controls: 0 for no effect and ±100 for the full control effect; nearly all actives have a fitted effect of over 60% in size
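A549 ARE_Fluc cells, 5000/well, 5% FBS OPTI-MEM; compounds in dose-response, 18-24 h at 37 °C/5% CO2; CellTiter-Fluor viability read (Ex 405/Em 525), then BugLite luciferase luminescence = Nrf2 activity.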
ERG-DNA inh = ERG Ets/DNA interaction inhibition. Potency, µM (series often up to 76.9 µM), without a hit: top-dose FP activity, negative = inhibition, most hits filed as inhibitors. P11308. 370,000 compounds, 0.028% hits. fluorescence polarization, His-ERG Ets domain / labelled DNA; active = well fitted inhibition curve with a large enough effect in the polarisation, with a control signal flat; inconclusive = small, poorly fitted or top-dose-only effect, or effect the other way, or a change in a side signal; inactive = no such curve, though single readings can be large or run the other way; the % refers to the polarisation;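 also: polarization taken with two DNA probes labelled with fluorescein and Texas red; potency is read from the fitted curve at half-maximal effect; % of control where 0% means no effect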
Target sequence (P11308 whole entry, looked up, the tested form may be a part): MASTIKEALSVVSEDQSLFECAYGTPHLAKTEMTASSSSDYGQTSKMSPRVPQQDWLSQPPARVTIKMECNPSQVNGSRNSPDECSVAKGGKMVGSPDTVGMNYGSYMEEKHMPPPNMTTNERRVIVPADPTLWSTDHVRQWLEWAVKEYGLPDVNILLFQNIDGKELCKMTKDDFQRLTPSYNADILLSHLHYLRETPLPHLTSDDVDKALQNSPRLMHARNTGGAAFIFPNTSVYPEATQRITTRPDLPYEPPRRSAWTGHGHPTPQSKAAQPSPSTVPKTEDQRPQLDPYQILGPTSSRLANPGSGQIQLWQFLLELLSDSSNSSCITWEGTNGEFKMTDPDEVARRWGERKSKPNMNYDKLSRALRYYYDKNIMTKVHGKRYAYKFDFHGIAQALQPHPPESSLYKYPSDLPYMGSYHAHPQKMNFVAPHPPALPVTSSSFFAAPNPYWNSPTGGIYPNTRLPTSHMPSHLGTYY
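His-tagged ERG Ets domain (1 uM in the protein solution; 300mM KCl, 50mM Tris-HCl, 1mM EDTA, 1mM DTT, pH 7.5) received compound, then a probe mix of 5 nM fluorescein-DNA and 100nM Texas-615-DNA. Fluorescence polarization was read for both dyes.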
Active calls of the source: *; ? = inconclusive; · = no result given; ! = not active in a repeat; [ ] = another dose, or the depositor's remark. This is a sample that favours compounds with a hit; in the whole collection about 2.7% have one here. Unless noted, calls follow the shape of the dose curve; as a rule, active = well fitted curve in the direction sought with a large enough effect; inconclusive = small, poorly fitted or top-dose-only effect, or another doubt; inactive = no such curve, though single readings can be large; an effect the other way counts as inactive or inconclusive.

SMILES	12-LOX inh	A549 viability	LDHA block	Nrf2 activator	Nrf2 block	ERG-DNA inh
CCOC(=O)/C(C)=C1\NC(C)(C)Cc2ccccc21	15.8µM*	-0.2%	-105.5*	0.0%	-13.9%	-3.1%
NCCc1ccc(O)c(O)c1	2.82µM*!	-1.3%	5.5	-0.1%	-9.6%	-2.6%
CCOc1ccc(-c2ccccc2)cc1C=O	-28.2%	·	-9.5	·	·	·
C/C(=N/NC(=S)Nc1cccc(C)c1)c1cccc([N+](=O)[O-])c1	39.8µM*	26.1%	-7.5	-3.7%	19.4%	7.6%
Cc1sc(NC(=O)c2ccc(OCC(C)C)cc2)c(C(N)=O)c1-c1ccc(Cl)cc1Cl	-5.5%	-9.4%	-4.1	2.7%	18.4µM*	9.6%
COc1cc(/C=C2\C(=O)ON=C2c2ccccc2)cc(OC)c1OC	?	0.3%	-35.5*	-0.5%	0.4%	-0.5%
COc1ccc(S(=O)(=O)N2CCCCC2)cc1NC(=O)c1[nH]c(C)c(C(C)=O)c1C	5.4%	-1.3%	-11.4	10.9%	18.4µM*	-13.9%
Cc1ccc2c(c1)CCCN2C(=O)c1n[nH]c(=O)c2ccccc12	-14.6%	·	8.4	·	·	·
O=C(CC1(O)C(=O)N(CCc2ccccc2)c2ccc(Br)cc21)c1ccc(F)cc1 (configuration not stated)	2.1%	-18.8%	5.3	-0.9%	?	6.2%
O=C(OCc1cc(=O)oc2cc(O)ccc12)c1ccc(F)cc1	?	·	0.3	·	·	·
CCN(CC)c1ccc(-c2nn3c(-c4ccccc4C)nnc3s2)cc1	7.9%	·	-6.2	·	·	·
Cn1nc(C(F)(F)F)c(C#N)c1N1CCN(c2ccc(F)cc2)CC1	-3.9%	-3.5%	-4.6	0.2%	11.6µM*	-6.3%
O=C(Cn1nc(-c2cccs2)ccc1=O)NC1CCCc2c1[nH]c1c(Cl)cccc21 (configuration not stated)	55.9%	·	·	·	·	·
Oc1c(C(Nc2ccccn2)c2ccccc2F)ccc2cccnc12 (configuration not stated)	1.3%	-11.6%	-4.8	5.2%	?	0.2%
Cc1ccc(C(=O)OCc2c(C)noc2C)cc1NC(=O)c1ccco1	?	-4.7%	-6.9	3.98µM*	10.8%	-7.0%
Cc1ccc(C2CC(=O)Nc3cc4c(cc32)OCCO4)cc1 (configuration not stated)	-18.2%	-1.8%	-10.8	-0.4%	?	1.8%
CC(Oc1ccc(-c2ccc(C#N)cc2)cc1)C(=O)c1cccc(Cl)c1 (configuration not stated)	-13.7%	·	4.1	·	·	·
Fc1ccc(C2=Nc3ccc(Br)cc3NC(c3cccs3)=N2)cc1	53.5%	·	8.0	·	·	·
O=C(NC(=S)Nc1cccc(NC(=S)NC(=O)c2ccccc2)c1)c1ccccc1	14.1µM*	-9.8%	5.2	15.0%	?	7.8%
Cc1nc2cc(-c3sccc3-n3cccc3)nn2c(C)c1C	-5.6%	11.7%	-6.5	3.7%	10.7%	0.9%
CCn1c(=S)[nH]c2c(c1=O)C(C)(C)Cc1ccccc1-2	?	0.0%	-4.0	0.3%	-16.8%	9.7%
Cc1cc(C)c(NS(=O)(=O)c2ccc3c(c2)CC(C)N3C(=O)C2CCC2)c(C)c1 (configuration not stated)	-14.8%	-4.7%	-2.5	-0.1%	20.6µM*	-11.1%
CCN(CC)CCn1nc(C)nc1-c1ccccc1O	-12.7%	2.8%	4.0	-1.6%	-25.6%	6.3%
COc1ccc(-c2csc(NC(=O)c3ccco3)n2)cc1	9.4%	1.5%	0.5	9.4%	?	7.6%
CCOC(=O)c1cnc(-c2ccccc2)nc1Oc1ccccc1	22.5%	-1.0%	-3.3	12.6µM*	·	-3.3%
SMILES	12-LOX inh	A549 viability	LDHA block	Nrf2 activator	Nrf2 block	ERG-DNA inh
O=S(=O)(NCC1CCCO1)c1ccccc1 (configuration not stated)	?	-2.2%	0.9	-1.0%	4.7%	4.0%
CC(C)(C)c1ccc(Oc2ccc(NC(=O)c3cccs3)cn2)cc1	1.0%	-16.7%	6.0	-0.9%	16.4µM*	4.7%
COc1ccc(CC(=O)N2CCN(C(=O)Cc3ccc(OC)cc3)CC2)cc1	0.0%	-5.0%	-0.6	0.4%	5.9%	-6.8%
CCOc1ccc(Nc2nc(C)c(NC(=O)c3cccc(OC)c3)c(Nc3ccc(OCC)cc3)n2)cc1	?	-6.3%	-6.8	4.3%	?	1.3%
N#CCOc1ccc2c(=O)c(-c3ccc(Br)cc3)c(C(F)(F)F)oc2c1	?	·	1.9	·	·	·
O=c1[nH]c(=O)n(Cc2ccco2)c2c1C(C(F)(F)F)(C(F)(F)F)N=C(CCC1CCCCC1)N2	0.0%	-5.7%	0.0	-0.2%	-3.6%	2.5%
CC(C)C#Cc1ccc2c(c1)O[C@@H](CN(C)C(=O)c1cnccn1)[C@@H](C)CN([C@@H](C)CO)S2(=O)=O	?	·	1.2	4.2%	·	·
CCCCCCCCn1c2c(c(=N)c3ccccc31)CCC2	?	?	-9.3	16.7%	2.91µM*	4.2%
CC1CCCC(NC(=O)CCNS(=O)(=O)c2ccc(Br)cc2)C1C (configuration not stated)	?	?	-6.3	0.6%	14.6µM*	21.1%
Cc1ccc(-c2noc(C3CCCN(S(=O)(=O)c4ccc5ccccc5c4)C3)n2)o1 (configuration not stated)	?	-3.7%	-2.4	0.2%	?	·
O=C(Nc1c(C(=O)N2CCN(c3ccccc3F)CC2)oc2ccccc12)c1c(F)cccc1F	-17.8%	·	7.2	·	·	·
CN(C)C(=O)C1CCC(C)(C(=O)O)C1(C)CI (configuration not stated)	39.8µM*	·	-3.1	·	·	·
CC(C(=O)N1CCCC1)N1CCN(S(=O)(=O)c2ccc(OC(F)(F)F)cc2)CC1 (configuration not stated)	11.4%	4.3%	-4.8	-0.2%	10.9%	4.8%
O=C(O)/C=C/C(=O)c1c(-c2ccccc2)[nH]c2ccccc12	7.6%	1.6%	-12.4	10µM*	0.8%	10.5%
O=Cc1ccc(-c2ccc(I)cc2C(F)(F)F)o1	?	·	2.6	·	·	·
Cc1ccc(NS(=O)(=O)c2ccc(-c3cnc(C4CC4)o3)cc2)cc1F	3.55µM*	·	10.5	·	·	·
COc1ccc(CN(C(=O)CSc2nnc(-c3c[nH]c4ccccc34)o2)c2ccc(F)cc2)cc1OC	-1.1%	?	0.4	0.2%	11.6µM*	-5.2%
COc1ccc(CN2CCNc3cc(-c4ccccc4)ncc3C2)cc1	-13.7%[176 µM]	·	·	·	·	·
COc1ccc(C(=O)NC(=S)NNC(=O)c2ccc(NC(=O)C(C)C)cc2)cc1	44.7µM*	-14.7%	3.7	-0.1%	?	?
NC(=O)c1cn[nH]c1NCc1cccnc1	-22.9%	·	-2.7	·	·	·
COC(=O)c1ccccc1NC(=O)N1CCN(c2ccc(=O)n(-c3ccc(C)cc3)n2)CC1	4.2%	·	-1.0	·	·	·
Nc1ncc(Br)cc1S(=O)(=O)NCCC(=O)N1CCN(c2ncccn2)CC1	54.0%	-16.0%	-3.0	-0.1%	18.4µM*	-3.9%
CCc1nnc(NC(=O)c2ccncc2)s1	?	-6.8%	-2.2	-0.3%	9.6%	2.9%
